Measured values from PubChem BioAssay (Tox21).
Records with an inconclusive call do not appear. The source made the active and inactive calls. Unless noted, the call rests on the fitted dose curve; in most records, active means well fitted curve in the direction sought with a large enough effect in the repeat runs; inconclusive means weak or mixed curves; inactive means no such curve, though single readings can be large; an effect the other way counts as inactive or inconclusive.

Columns and labels:
[1] = qHTS assay to identify small molecule antagonists of the retinoic acid receptor (RAR) signaling pathway (AID 1159552; further: on the % scale 0 is the no-effect control and ±100 the full control effect; nearly all actives have a fitted effect of over 50% in size)
How it was run: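 RARE-luc C3RL4 cells; cpds + 1 uM (final) retinol, 6 hr, 37 C/5% CO2; luciferase reagent, 30 min RT, luminescence readout. Inhibitors of retinol-driven signal scored.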

[2] = qHTS assay to identify small molecule antagonists of the estrogen related receptor (ERR) signaling pathway from Tox21 library - cell viability counter screen (AID 1224834); further: nearly all actives have a fitted effect of over 30% in size; further: potency means the concentration at half of the fitted maximal effect; on viability change, negative = cytotoxic: on the % scale 0 is the no-effect control and ±100 the full control effect
How it was run: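 After 17.5 h of compound exposure at 37 C, ERR cells are incubated with CellTiter-Fluor for 30 min and fluorescence intensity serves as the viability measure.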

[3] = biological target: Luciferin 4-monooxygenase (Photinus pyralis) (UniProt P08659); assay: qHTS assay to identify small molecule inhibitors of firefly luciferase (AID 1224835); further: nearly all actives have a fitted effect of over 25% in size; further: potency means the concentration at half of the fitted maximal effect
Sequence of Luciferin 4-monooxygenase (Photinus pyralis) (P08659 whole entry, looked up): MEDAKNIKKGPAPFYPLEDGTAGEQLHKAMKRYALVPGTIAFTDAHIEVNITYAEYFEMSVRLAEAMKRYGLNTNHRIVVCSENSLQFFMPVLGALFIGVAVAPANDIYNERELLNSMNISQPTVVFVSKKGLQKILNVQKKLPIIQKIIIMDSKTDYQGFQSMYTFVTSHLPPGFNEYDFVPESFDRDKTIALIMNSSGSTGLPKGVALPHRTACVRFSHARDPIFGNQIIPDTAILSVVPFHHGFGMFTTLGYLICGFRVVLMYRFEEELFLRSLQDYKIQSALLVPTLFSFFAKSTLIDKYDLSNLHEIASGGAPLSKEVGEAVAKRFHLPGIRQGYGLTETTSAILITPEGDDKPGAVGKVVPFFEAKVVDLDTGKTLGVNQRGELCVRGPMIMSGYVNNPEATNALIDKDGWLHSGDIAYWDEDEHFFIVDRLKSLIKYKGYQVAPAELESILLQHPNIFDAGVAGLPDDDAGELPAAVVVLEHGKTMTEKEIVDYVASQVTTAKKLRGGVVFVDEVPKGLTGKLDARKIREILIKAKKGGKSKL
How it was run: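 Biochemical qHTS: compounds run as interplate titrations against purified firefly enzyme, with D-luciferin and ATP each at its KM concentration. Light output recorded by CCD imaging.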

[4] = qHTS assay to identify small molecule agonists of the constitutive androstane receptor (CAR) signaling pathway - cell viability counter screen (AID 1224836); further: series mostly up to about 92 µM; on the % scale 0 is the no-effect control and ±100 the full control effect; nearly all actives have a fitted effect of over 45% in size
How it was run: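 HepG2 cells stably carrying hCAR and a CYP2B6-2.2kb reporter were plated 4 h, then given compounds at 15 concentrations plus PK11195 (final 0.75 uM). After 23 h at 37 C, viability was read by CellTiter-Fluor fluorescence.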

[5] = qHTS assay to identify small molecule antagonists of the constitutive androstane receptor (CAR) signaling pathway - cell viability counter screen (AID 1224837); further: series mostly up to about 92 µM; on the % scale 0 is the no-effect control and ±100 the full control effect; nearly all actives have a fitted effect of over 45% in size
How it was run: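 Counter screen run in HepG2-CYP2B6-hCAR cells: 4 hr settle, compound titration (15 concentrations) with 50 nM CITCO, 23 hr at 37 C/5% CO2, CellTiter-Fluor fluorescence.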

[6] = biological target: Nuclear receptor subfamily 1 group I member 3 (Homo sapiens) (UniProt Q14994); assay: qHTS assay to identify small molecule antagonists of the constitutive androstane receptor (CAR) signaling pathway (AID 1224838); further: on the % scale 0 is the no-effect control and ±100 the full control effect; nearly all actives have a fitted effect of over 40% in size
Sequence of Nuclear receptor subfamily 1 group I member 3 (Homo sapiens) (Q14994 whole entry, looked up): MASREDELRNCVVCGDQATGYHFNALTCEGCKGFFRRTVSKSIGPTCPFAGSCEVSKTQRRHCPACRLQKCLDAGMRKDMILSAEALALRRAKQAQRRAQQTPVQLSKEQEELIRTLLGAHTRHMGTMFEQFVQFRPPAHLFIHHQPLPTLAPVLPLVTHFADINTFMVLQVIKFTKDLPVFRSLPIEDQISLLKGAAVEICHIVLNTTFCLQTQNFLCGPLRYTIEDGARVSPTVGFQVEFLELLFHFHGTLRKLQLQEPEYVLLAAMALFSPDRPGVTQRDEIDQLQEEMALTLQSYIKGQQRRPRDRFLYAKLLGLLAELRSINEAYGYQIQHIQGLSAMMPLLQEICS
How it was run: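 Cell line: HepG2 double-stable for hCAR and CYP2B6-2.2kb reporter. Agonist: CITCO, 50 nM final. Compounds: 15 concentrations, 24 h, 37 C. Detection: ONE-Glo luminescence.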

[7] = qHTS assay to identify small molecule antagonists of the estrogen related receptor signaling pathway with the pleiotropic PPARgamma coactivator (PGC) from Tox21 10K library - cell viability counter screen (AID 1224840; active means well fitted cell-killing curve with a large enough effect in the repeat runs, not every such curve was filed as active; further: on the % scale 0 is the no-effect control and ±100 the full control effect; nearly all actives have a fitted effect of over 40% in size)
How it was run: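 Following seeding of 2,000 PGC/ERR cells/well and 6 hours' incubation, test compounds were delivered in DMSO. The plates then sat 17.5 hours at 37 C before a fluorogenic live-cell protease reagent (CellTiter-Fluor) was read after 30 min.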

[8] = qHTS assay to identify small molecule agonists of the retinoic acid receptor (RAR) signaling pathway (AID 1159553); further: potency means the concentration at half of the fitted maximal effect; on activation: on the % scale 0 is the no-effect control and ±100 the full control effect
How it was run: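 Reporter readout comes from luciferase under RARE control in C3RL4 cells; compound exposure lasts 6 hr at 37 C in 5% CO2, and luminescence is recorded following a 30 min room-temperature incubation with reagent.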

[9] = biological target: Nuclear receptor subfamily 1 group I member 3 (Homo sapiens) (UniProt Q14994); assay: qHTS assay to identify small molecule agonists of the constitutive androstane receptor (CAR) signaling pathway (AID 1224839); further: nearly all actives have a fitted effect of over 15% in size; further: potency means the concentration at half of the fitted maximal effect
How it was run: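 HepG2 cells stably expressing hCAR and a CYP2B6-2.2kb luciferase reporter were treated with compounds at 15 concentrations plus 0.75 uM PK11195 (final) for 24 h at 37 C; luminescence was read after ONE-Glo addition.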

[10] = qHTS assay to identify small molecule antagonists of the retinoid acid receptor (RAR) signaling pathway - cell viability counter screen (AID 1159551); further: on the % scale 0 is the no-effect control and ±100 the full control effect; nearly all actives have a fitted effect of over 35% in size
How it was run: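 Retinol-stimulated (1 uM final) C3RL4 cells, compound 6 h, 37 C; readout CellTiter-Glo luminescence (ATP) after 30 min RT incubation.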

[11] = qHTS assay to identify small molecule agonists of the estrogen related receptor signaling pathway with the pleiotropic PPARgamma coactivator (PGC) from Tox21 10K library (AID 1224842); further: nearly all actives have a fitted effect of over 15% in size; further: potency means the concentration at half of the fitted maximal effect
How it was run: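 PGC/ERR reporter cell line, 2,000 cells per well, incubated 6 h at 37 C before 23 nL compound in DMSO was added. After 18 h at 37 C, One-Glo luminescence read following 30 min at room temperature.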

[12] = qHTS assay to identify small molecule agonists of the RXR signaling pathway - cell viability counter screen (AID 1159529);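 further: HEK 293T cells carrying an RXR-alpha UAS beta-lactamase reporter; series mostly up to about 77 µM; on the % scale 0 is the no-effect control and ±100 the full control effect; nearly all actives have a fitted effect of over 50% in size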
How it was run: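 RXR-alpha-UAS-bla HEK 293T cells in medium with 2% charcoal-stripped FBS were preincubated 5 hr, then exposed to compounds for 16 hr at 37 C. Viability was read as CellTiter-Glo luminescence after 30 min at room temperature.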

[13] = qHTS assay to identify small molecule antagonists of the estrogen related receptor (ERR) signaling pathway (AID 1224819; further: potency means the concentration at half of the fitted maximal effect; nearly all actives have a fitted effect of over 50% in size)
How it was run: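 Luminescence readout (One-Glo, 30 min, RT) of ERR cell line after 18 h compound exposure at 37 C; cells seeded 2,000/well, pre-incubated 6 h, compounds pinned from DMSO stocks.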

[14] = qHTS assay to identify small molecule agonists of the estrogen related receptor (ERR) signaling pathway (AID 1224820); further: on the % scale 0 is the no-effect control and ±100 the full control effect
How it was run: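 Quantitative HTS of the LOPAC library used NTP ERR reporter cells treated 18 h at 37 C. Signal is luminescence after One-Glo addition and a 30 min room-temperature incubation.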

[15] = test system: estrogen-related receptor alpha (ERRalpha) with PGC-1alpha coactivator, human; assay: qHTS assay to identify small molecule antagonists of the estrogen related receptor signaling pathway with the pleiotropic PPARgamma coactivator (PGC) (AID 1224821; calls by dose curve;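 further: series mostly up to about 46 µM; on the % scale 0 is the no-effect control and ±100 the full control effect; lower luminescence signal means antagonism of PGC/ERR signalling; nearly all actives have a fitted effect of over 50% in size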)
How it was run: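 Quantitative HTS for antagonism: PGC/ERR cells received compounds after 6 h attachment and were incubated 18 h at 37 C, with luminescence (One-Glo) as the endpoint.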

[16] = qHTS assay to identify small molecule agonists of the estrogen related receptor signaling pathway with the pleiotropic PPARgamma coactivator (PGC) (AID 1224823); further: on the % scale 0 is the no-effect control and ±100 the full control effect
How it was run: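 Cell-based luciferase assay in the NTP-supplied PGC/ERR line, 2,000 cells/well; 18 h compound exposure at 37 C, luminescence after One-Glo.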

Cc1c(Nc2ncccc2C(=O)O)cccc1C(F)(F)F
inactive: outcome [1] | Potency [2] | Potency [4] | Potency [5] | Potency [6] | Potency [7]
active: Potency [3] 17.4 µM

C[C@H](CN1CCCC1)C(=O)c1ccc(C(F)(F)F)cc1
inactive: outcome [1] | Potency [8] | Potency [2] | Potency [3] | Potency [4] | Potency [9] | Potency [7]

O=C1CCCN1CCO
inactive: outcome [10] | Potency [8] | Potency [2] | Potency [3] | Potency [4] | Potency [5] | Potency [9] | Potency [7]

CCN(CCCCOC(=O)c1ccc(OC)c(OC)c1)C(C)Cc1ccc(OC)cc1 (stereo unspecified)
inactive: outcome [10] | outcome [1] | Potency [8] | Potency [2] | Potency [3] | Potency [4] | Potency [5] | Potency [9] | Potency [7] | Potency [11]

CCCCCC1CCC(=O)O1 (stereo unspecified)
inactive: Potency [12] | Potency [2] | Potency [3] | Potency [4] | Potency [5] | Potency [7] | Potency [11]

CC(C)(C)NCC(O)COc1ccc(NC(=O)NC2CCCCC2)cc1 (stereo unspecified)
inactive: outcome [10] | outcome [1] | Potency [2] | Potency [3] | Potency [4] | Potency [5] | Potency [6] | Potency [7]

O=C(O)c1ccccc1-n1cc(C(=O)O)c(=O)c2cc(Nc3c(F)cc(F)cc3Cl)c(Cl)cc21
inactive: outcome [10] | outcome [1] | Potency [8] | Potency [2] | Potency [3] | Potency [4] | Potency [5] | Potency [6] | Potency [9] | Potency [7]

CCCC1CCOC(C)S1 (stereo unspecified)
inactive: Potency [12] | Potency [2] | Potency [3] | Potency [4] | Potency [5] | Potency [7]

S=c1[nH][nH]c(=S)s1
active: Potency [3] 11.2 µM
inactive: Potency [12] | Potency [2] | Potency [4] | Potency [5] | Potency [6] | Potency [7]

CC1=CC(=C(c2ccc(N)cc2)c2ccc(N)cc2)C=CC1=N
inactive: activity, negative = inhibition [1] -2.67% [at 8.39 µM] | activation [8] -1.68% [at 8.36 µM] | activity change, negative = inhibition [3] -4.83% [at 10.5 µM] | viability change, negative = cytotoxic [4] -5.57% [at 8.39 µM] | activity change, negative = cytotoxicity [5] -13.7% [at 8.39 µM] | activity, negative = inhibition [6] 3.44% [at 8.39 µM] | activation [9] -0.508% [at 8.39 µM] | activation [11] -25.9% [at 8.39 µM]

CC1=C(C)C(=O)C(CCCCC#CCCCC#CCO)=C(C)C1=O
inactive: outcome [10] | outcome [1] | Potency [8] | outcome [14] | outcome [15] | outcome [16] | Potency [3] | Potency [4] | Potency [5] | Potency [6] | Potency [7] | Potency [11]
active: Potency [13] 12.8 µM | Potency [2] 23.7 µM

COc1ccc(C(=O)Nc2ccccc2)cc1[N+](=O)[O-]
active: Potency [8] 30.9 µM | Potency [9] 30.9 µM
inactive: outcome [10] | outcome [1] | Potency [4] | Potency [5] | Potency [6] | Potency [7]

O=Cc1ccc(Cl)c([N+](=O)[O-])c1
inactive: Potency [12] | Potency [3] | Potency [4] | Potency [5] | Potency [11]

COc1ccc(C(=O)c2ccc(C)cc2)c(O)c1
active: Potency [3] 11.4 µM | Potency [9] 27.6 µM | Potency [11] 7.78 µM
inactive: Potency [12] | Potency [2] | Potency [4] | Potency [5] | Potency [6] | Potency [7]

CC(C)(C)c1cc(C=O)cc(C(C)(C)C)c1O
inactive: Potency [12] | Potency [2] | Potency [3] | Potency [4] | Potency [5] | Potency [7]

COc1ccnc2c1CCCCC2S(=O)c1nc2ccccc2[nH]1 (stereo unspecified)
inactive: outcome [10] | outcome [1] | Potency [2] | Potency [4] | Potency [5] | Potency [6] | Potency [7]
active: Potency [9] 23.7 µM

SCCOCCOCCS
inactive: outcome [10] | Potency [2] | Potency [3] | Potency [4] | Potency [5] | Potency [6] | Potency [9] | Potency [7]
